Screening data: PubChem BioAssay, National Center for Advancing Translational Sciences (NCATS)
Compounds with a hit are over-represented: about 10% of the library has one in this group of screens.
BAZ2B block: blocks human BAZ2B; Q9UIF8; AlphaScreen BAZ2B-H3K14Ac peptide displacement; Potency, µM (titrated, usually from 114 µM), for inactives: at the top dose activity change, negative = inhibition, actives largely listed as inhibitors; hit rate 4.4% among 360,000; note: % is set by controls: 0 for no effect and ±100 for the full control effect; nearly all actives have a fitted effect of over 60% in size
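Multi-concentration screen (max 110 uM) measuring displacement of acetylated histone H3 peptide from BAZ2B by AlphaScreen, using 50 nM protein, 50 nM peptide and 10 ug/mL streptavidin donor plus Ni-chelate acceptor beads.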
G9a inh: blocks human histone lysine methyltransferase G9a. hit rate 8.8% among 350,000. G9a H3K9 monomethylation, AlphaScreen, 2 h. AID 504332. Potency, µM (doses to about 102 µM), for inactives: at the highest dose activity, negative = inhibition, actives largely listed as inhibitors; note: % is set by controls: 0 for no effect and ±100 for the full control effect; nearly all actives have a fitted effect of over 75% in size
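Quantitative HTS format: methyltransferase activity on a biotin-tagged H3K9 peptide is measured by AlphaScreen, using a rabbit anti-monomethyl-H3K9 antibody with streptavidin donor and anti-IgG acceptor beads. Final levels are 20 nM enzyme, 500 nM peptide, 20 uM SAM; 2 h RT.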
GLS inhibitor: inhibitors of human glutaminase (GLS) | O94925 | GLS enzymatic activity, qHTS titration | Potency, µM (series often up to 45.5 µM), without a hit: top-dose activity change, negative = inhibition, hits mostly inhibitors | hit rate 0.21% among 410,000 | AID 624170; note: % is set by controls: 0 for no effect and ±100 for the full control effect
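Human kidney-isoform GLS in 45 mM KH2PO4 pH 8.2, 0.02% Tween-20, with compound, started with 1mM L-Glutamine (added stock). Glutamate oxidase/HRP/Amplex red coupled fluorescence read at start and after 30 min at RT.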
JMJD2A Tudor: blocks the human JMJD2A Tudor domain | AlphaScreen JMJD2A-Tudor / H3K4me3 peptide binding | hit rate 4.4% among 390,000 | Potency, µM (series often up to 114 µM), without a hit: at the top dose activity change, negative = inhibition, most hits filed as inhibitors | O75164; note: % is set by controls: 0 for no effect and ±100 for the full control effect; nearly all actives have a fitted effect of over 50% in size
HP1b chromo inh: blocks HP1-beta chromodomain binding to methylated histone tails | hit rate 0.56% among 390,000 | Potency, µM (series often up to 114 µM), inactives show at the highest dose activity change, negative = inhibition, most hits filed as inhibitors | AlphaScreen HP1-beta / biotin-H3K9me3 peptide binding; note: nearly all actives have a fitted effect of over 70% in size
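HP1-beta protein (50 nM final) preincubated 30 min at room temperature with biotinylated H3(1-18)K9me3 peptide (50 nM) in PBS pH 7.4, 0.01% Tween-20, then compound added for 30 min. AlphaScreen streptavidin donor/nickel chelate acceptor beads (10 ug/mL final), 30 min dark, luminescence read.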
An asterisk follows results filed as active; ? = inconclusive; . = not tested or not shown; [ ] = remark or other dose. Calls come from the whole dose curve; as a rule, active = well fitted curve in the direction sought with a large enough effect; inconclusive = small, poorly fitted or top-dose-only effect, or another doubt; inactive = no such curve, though single readings can be large; an effect the other way counts as inactive or inconclusive. Potency is the fitted concentration of half-maximal effect.

SMILES	BAZ2B block	G9a inh	GLS inhibitor	JMJD2A Tudor	HP1b chromo inh
CC(C)(O)C#Cc1ccc(N2C(c3ccsc3)=Cc3ccc(F)cc3C2c2c[nH]c3ccccc23)cc1 (configuration not stated)	.	.	5%	.	.
CC(C)c1ccc(NC2CCCN(C(=O)c3cnsn3)C2)cc1 (configuration not stated)	?	35µM*	2%	-23%	1%
COc1ccc(S(=O)(=O)N2CCC(C(=O)NC3CCCC3)CC2)cc1OC	-1%	?	0%	-1%	38%
CCc1nc(SCC(=O)Nc2ccc(N(C)C)cc2)n[nH]1	-7%	-17%[0.501 µM]	-4%	-19%	3%
Cc1c(C(=O)N2CCN(C(=O)c3ccco3)CC2)sc2nc(-c3ccc(F)cc3)cn12	-21%	40µM*	0%	-22%	31%
O=C(NC1CCCCC1)N1CCN(Cc2nc3ccccc3c(=O)[nH]2)CC1	.	.	-12%	10µM*	25%
N#C/C(=C\c1ccc(Cl)cc1Cl)c1nc(-c2cccc(Cl)c2)cs1	1%	-28%[59 µM]	-2%	-14%	27%
COc1cccc(C2C(C(=O)c3cccs3)=C(O)C(=O)N2CCN(C)C)c1OC (configuration not stated)	4%	-4%[59 µM]	0%	?	0%
COc1ccc(N2CCN(CCCNC(=O)Cn3c(-c4cccs4)cc4ccccc43)CC2)cc1	?	10µM*	20%	18µM*	-31%
Cc1ccc(C)c(-n2cc[nH]c2=S)c1	7%	2µM*	20%	40µM*	22%
CCc1cccc(C)c1NC(=O)CN1C(=O)c2c(c3ccccc3n2C)C1c1ccc(OC)cc1 (configuration not stated)	-3%	-2%[59 µM]	6%	-16%	21%
O=C(CSc1ccc(-c2ccccn2)nn1)NCc1ccc(Cl)cc1	14µM*	-1%	7%	?	26%
CCCCCn1c(CCCNC(=O)c2ccccc2)nc2ccccc21	0%	6%[59 µM]	0%	-12%	16%
COc1ccc(OC)c(/C=N/Nc2nc(C)cc(=O)[nH]2)c1	50µM*	45µM*	3%	-35%	21%
CCOC(=O)C1(Cc2ccccc2C)CCCN(Cc2cc(OC)c(O)c(OC)c2)C1 (configuration not stated)	-26%	45µM*	?	0%[57.1 µM]	28%
COCC(=O)N(C)C[C@@H]1Oc2cc(-c3ccc(F)cc3)ccc2S(=O)(=O)N([C@H](C)CO)C[C@H]1C	.	.	4%	.	.
COc1cccc(/C=C2\Oc3cc(OCC(=O)N4Cc5ccccc5C[C@H]4C(=O)O)ccc3C2=O)c1	?	.	-23%	?	2%
CC(=O)N[C@H]1[C@H](O[C@@H]2c3ccc(c(Cl)c3)Oc3cc4cc(c3O[C@@H]3O[C@H](CO)[C@@H](O)[C@H](O)C3C)Oc3ccc(cc3Cl)C[C@H]3NC(=O)[C@@H](N)c5ccc(O)c(c5)Oc5cc(O)cc(c5)[C@H](NC3=O)C(=O)N[C@H]4C(=O)N[C@H]3C(=O)N[C@@H]2C(=O)N[C@@H](C(=O)O)c2cc(O)cc(O[C@H]4O[C@H](CO)[C@@H](O)C(O)[C@@H]4O)c2-c2cc3ccc2O)O[C@H](CO)[C@@H](O)[C@@H]1O (some centres not stated)	.	7%[5.15 µM]	16µM*	.	.
Cc1nc2nc(SCC(=O)O)nn2c(C)c1Cc1c(F)cccc1Cl	2%	11µM*	?	-12%	46%
COc1cccc(NC(=O)Cn2c(CCC(=O)O)ccc2-c2ccc(Cl)cc2)c1	45µM*	.	41%	-22%	-13%
CC(=O)/C=C1/C(=O)Nc2ccccc21	1%	11µM*	?	-26%	16%
O=C(/C=C/c1ccco1)Nc1cccnc1	-36%	.	-2%	-4%	45%
COc1ccccc1Cn1c(=S)[nH]c2cc(C(=O)NCCCN3CCOCC3)ccc2c1=O	-36%	35µM*	?	-23%	39%
COc1ccc(S(=O)(=O)N2CCOCC2)cc1NC(=O)CSc1nnc(N)s1	7%	45µM*	-8%	-3%	39%
COc1ccccc1-n1c(CNC(=O)c2cccc([N+](=O)[O-])c2C)n[nH]c1=S	-6%	?	-5%	20µM*	37%
SMILES	BAZ2B block	G9a inh	GLS inhibitor	JMJD2A Tudor	HP1b chromo inh
C=C1CCN(C(CC(C)C)C(=O)NCc2ccc(Cl)cc2)S(=O)(=O)c2ccccc21 (configuration not stated)	.	.	.	-11%	41%
CC(C)(C)OC(=O)NCC(=O)N1CCC(C(=O)O)CC1	-1%	-5%	-1%	-10%	10%
CC(=O)Oc1c(-c2ccco2)oc2ccccc2c1=O	-2%	4%	?	-8%	15%
CCc1ccc(C(=O)c2cn(CC(=O)Nc3cccc(OC)c3)c3cc4c(cc3c2=O)OCO4)cc1	-1%	-1%[59 µM]	-8%	-21%	36%
C/C(=N\NC(=O)CSc1nc2ccccc2o1)c1ccc(O)cc1	-19%	16µM*	?	-15%	19%
COc1ccc(-c2nnc(SCC(=O)NC3CCCC3)n2C)cc1	-2%	?	-9%	9%	32%
COc1ccc(N2CCN(S(=O)(=O)c3cc(C)ccc3OC)CC2)cc1	45µM*	?	0%	?	?
COc1ccccc1CN1CCN(S(=O)(=O)c2ccccc2)CC1	32µM*	?	-1%	40µM*	?
C/C(=N/Nc1ncc(Br)cn1)c1ccc(Br)cc1	-1%	.	?	?	-14%
COc1ccc(Nc2nccc(-c3ccc(C#N)cc3)n2)cc1	2%	-32%	3%	-12%	16%
Cc1ccc2oc3c(c(=O)c2c1)C(c1ccc(O)cc1)N(c1nc(C)c(C)s1)C3=O (configuration not stated)	0%	12%[59 µM]	0%	-6%	8%
NNc1ncnc2scc(-c3ccc(Cl)cc3)c12	71µM*	2%	-5%	-36%	-2%
CCOc1ccc(CC(=O)Nc2c3c(nn2C(C)(C)C)CS(=O)(=O)C3)cc1	-14%	79µM*	3%	-3%	19%
CCCCn1c(N)c(N(CC)C(=O)c2ccc(C)cc2)c(=O)[nH]c1=O	13%	9%	-5%	-5%	10%
CSC1=NS(=O)(=O)c2c(C)nn(C)c2S1	50µM*	1.1µM*	-27%	4.5µM*	13µM*
Clc1ccccc1-c1nn2c(-c3ccncc3)nnc2s1	0%	3.2µM*	-26%	?	?
CC(=O)C1=C(O)C(=O)N(Cc2ccccc2)C1c1ccc(Cl)cc1 (configuration not stated)	-8%	-25%	13%	-17%	39%
CCN1CCN(c2cc(C)c3cc(NC(=O)CCC(=O)N4CCN(c5ccccc5OC)CC4)ccc3n2)CC1	-3%	-73%	40%	-23%	-22%
CC(C)C[C@@H]1CN(CCCC[C@H]2CNC(=O)C(=O)N2CCC2CCCCC2)C(=O)C(=O)N1Cc1ccccc1	.	.	1%	.	.
Cc1ccc(S(=O)(=O)NC(C)(C)CN2CCC(Cc3ccccc3)CC2)cc1	56µM*	7.9µM*	9%	40µM*	-7%
